From PubChem BioAssay (Tox21) come the findings set out here.

Where “and” joins values, the source holds several entries; their conditions need not be identical. Equal entries are not always repeated. Results filed as inconclusive are left out. Where a call stands in place of a potency, no number is given. Some compounds were tested as several samples or in several runs, with calls that do not always agree. Calls of active or inactive are those of the source. The call rests on the fitted dose curve; in most records, active means well fitted cell-killing curve with a large enough effect in the repeat runs; inconclusive means weak or mixed curves, or effect the other way; inactive means no such curve, though single readings can be large or run the other way.
Potency means the concentration at half of the fitted maximal effect.

This experiment can be described thus: qHTS assay to identify small molecule agonists of the farnesoid-X-receptor (FXR) signaling pathway - cell viability counter screen (AID 743218). Further: nearly all actives have a fitted effect of over 45% in size. The following applies: FXR-bla HEK293T viability, CellTiter-Glo luminescence, 16 h; series mostly up to 62.6 µM; viability change, negative = cytotoxic: at the top concentration. An excerpt: U.S. Tox21 Program National Center for Advancing Translational Sciences [NCATS] NIH Chemical Genomics Center [NCGC] U.S. Environmental Protection Agency [EPA] National Institutes of Environmental Health Sciences [NIEHS] National Toxicology Program [NTP] U.S. Food and Drug Administration [FDA] Tox21 Assay Overview: The farnesoid-X-receptor (FXR), a nuclear hormone receptor, is highly expressed in liver, intestine, kidney and adrenal cortex. Natural ligands of FXR are the bile acids (Cholic acid, Chenodeoxy cholic acid etc). FXR is an important regulator of diverse metabolic pathways, including the bile acid homeostasis, lipid and glucose metabolisms. FXR regulates the expression of target genes by binding either as a monomer or as a heterodimer with the retinoid X receptor (RXR). Numerous studies have reported that FXR exerts protective function during cholestasis, diabetes, liver regeneration, and cancer. To identify compounds that activate FXR signaling, GeneBLAzer FXR-UAS-bla HEK 293T cell line (Invitrogen, Carlsbad, CA) containing a beta-lactamase reporter gene under the control of a UAS response element was used to screen the Tox21 10K compound library. The cytotoxicity of the Tox21 compound library against the FXR-bla cell line was tested in parallel by measuring the cell viability using CellTiter-Glo assay in the same wells.
Tox21 Assay Protocol Summary: FXR-bla cells were dispensed at 5000 cells/5uL/well in 1536-well black wall/clear bottom plates using a Multidrop Combi (Thermo Fisher Scientific, Waltham, MA) dispenser. After the assay plates were incubated at 37 C and 5% CO2 for 5 h, 23 nL of compounds dissolved in DMSO, positive controls or DMSO only was transferred to the assay plate by a Pintool station (Kalypsys, San Diego, CA). The assay plates were incubated at 37C for 16 h. After 1 uL of LiveBLAzerTM B/G FRET substrate was added using a Bioraptr Flying Reagent Dispenser (FRD) workstation (Beckman Coulter, Indianapolis, IN), the plates were incubated at room temperature for 2 h, and fluorescence intensity was measured by an Envision plate reader (PerkinElmer, Shelton, CT). For cell viability readout that measures cytotoxicity, 4uL/well of CellTiter-Glo reagent was added into the assay plates using a Bioraptr FRD. After 30 min incubation at room temperature, the luminescence intensity in the plates was measured using a ViewLux plate reader (PerkinElmer).
In general terms: In qHTS, concentration-response curves come from the screen itself.
Turning to `CCNc1nc(Cl)nc(NCC)n1`, the “viability change, negative = cytotoxic” value is -11.1% (inactive). On to `Cc1cc(Cl)ccc1OCC(=O)O`, for which the Potency entry was “inactive”. For `CC[n+]1ccccc1`, the Potency result was “inactive”. On the same count and under the same terms, the result for `CCCC[n+]1ccc(C)cc1` reads “inactive”; that for `CCCCn1cc[n+](C)c1`, “inactive”; that for `C=CCOC(Cn1ccnc1)c1ccc(Cl)cc1Cl` (stereo not given), “inactive”. Still for that read-out and setting: the result for `CC(Cl)(Cl)C(=O)O` reads “inactive”; that for `Nc1ccccc1`, “inactive”.

`Nc1ccc(Cl)cc1`: the Potency entry is “inactive”.

Consider `Oc1cccc2cccnc12`, for which the Potency entry was “inactive and 949 nM (active)”. Regarding `CCCC[N+]1(C)CCCC1`, the Potency result is “inactive”.

`CCCCCCn1cc[n+](C)c1`: the Potency result is “inactive”. `O=c1nc(O)n(Cl)c(=O)n1Cl`: the Potency result is “inactive”. With `O=c1[nH]c(=O)n(Cl)c(=O)n1Cl`, the Potency entry is “inactive”. Take `O=P1(N(CCCl)CCCl)NCCCO1` (stereo not given): the Potency result is “inactive”. Same read-out and setting: with `C[N+](C)(C)Cc1ccccc1` the entry was “inactive”. Consider `CCOP(=S)(OCC)Oc1ccc2c(C)c(Cl)c(=O)oc2c1`, for which the Potency entry was “inactive”. For `Cc1cc(Cl)ccc1N`, the Potency result is “inactive”. In the case of `CCCCCCCCCCn1cc[n+](C)c1`, the Potency is 55.5 µM (active) and inactive. On to `O=[N+]([O-])O`, for which the Potency entry was “inactive”. For the compound `CCCC[N+]1(C)CCCCC1`, the Potency entry was “inactive”. Same read-out and setting: with `CCC[N+]1(C)CCCCC1` the entry was “inactive”. In the case of `N#CS`, the Potency entry is “inactive”. On the same count and under the same terms, the result for `COCC(=O)N(c1c(C)cccc1C)C(C)C(=O)OC` (stereo not given) reads “inactive”. For the compound `CCCC[n+]1ccccc1C`, the Potency entry is “inactive”. Regarding `O=C(O)COc1ccc(Cl)cc1Cl`, the Potency entry is “inactive”. With `CNC`, the Potency result is “inactive”.

Consider `Nc1ccc(-c2ccc(N)c(Cl)c2)cc1Cl`, for which the “viability change, negative = cytotoxic” value was 0% [at 81.1 µM] (inactive). Turning to `CCCCCC[n+]1ccccc1`, the Potency entry is “inactive”. Consider `CC[N+](CC)(CC)CC`, for which the Potency result is “inactive”. With `COP(=O)(OC)C(O)C(Cl)(Cl)Cl` (stereo not given), the Potency entry is “inactive”. In the case of `CCCn1cc[n+](C)c1`, the Potency result was “inactive”. For the compound `CCCCn1cc[n+](C)c1C`, the Potency entry was “inactive”. With `CCCCCCCCn1cc[n+](C)c1`, the Potency entry is “inactive”. Same read-out and setting: the result for `O=C(O)c1ccccc1O` reads “inactive”. As for `CC[N+]1(C)CCCC1`, the Potency result was “inactive”. In the case of `O=C(O)CCl`, the Potency result is “inactive”. Still for that read-out and setting: the result for `CCn1cc[n+](C)c1C` reads “inactive”. On to `C[C@]12CCC(=O)C=C1CC[C@@H]1[C@@H]2CC[C@]2(C)C(=O)CC[C@@H]12`, for which the “viability change, negative = cytotoxic” value was -15.1% (inactive). On to `CCC[N+]1(C)CCCC1`, for which the Potency result was “inactive”.
